Experimental findings from PubChem BioAssay (EPA / NIEHS) are described below.

Molecules are shown by their SMILES. Active and inactive are the calls of the source. Rule for the calls: active = hit-call score of the fitted dose curve at least 0.9, where 1 is the maximum; inactive = score below 0.9.

Sequence of Caspase-3 (Homo sapiens) (P42574 whole entry, looked up): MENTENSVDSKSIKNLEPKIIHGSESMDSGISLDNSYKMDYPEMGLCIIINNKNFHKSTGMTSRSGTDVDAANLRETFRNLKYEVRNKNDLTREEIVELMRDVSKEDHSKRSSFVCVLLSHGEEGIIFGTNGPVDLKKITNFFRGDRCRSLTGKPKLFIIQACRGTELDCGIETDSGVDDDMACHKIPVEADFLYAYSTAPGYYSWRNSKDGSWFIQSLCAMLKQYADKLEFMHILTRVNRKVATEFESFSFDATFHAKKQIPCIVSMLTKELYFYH

Read-out in the assay: Caspase-3 (Homo sapiens) (UniProt P42574)
The assay is described as follows: LTEA_HepaRG_CASP3: Life Technologies and Expression Analysis (LTEA) Assay for cysteine-aspartic acid protease (CASP3) using HepaRG (AID 2283477). Particulars: mRNA level, 48 h; actives raise or lower the signal. On the procedure: LTEA_HepaRG is a cell based, multiplexed-readout assay that uses HepaRG, a human liver cell line, with measurements taken at 48 hours after chemical dosing on a 96-well plate.LTEA_HepaRG_CASP3 is one of 102 assay component(s) measured in the LTEA HepaRG cell culture assay. It is a marker of Cell proliferation, survival, death.Data from the assay component LTEA_HepaRG_CASP3 was analyzed into 1 endpoint. This assay endpoint, LTEA_HepaRG_CASP3, was analyzed with bidirectional fitting relative to DMSO as the negative control and baseline of activity. Using a type of inducible reporter, measures of mRNA induction for gain or loss-of-signal activity can be used to understand regulation of transcription factor activity. To generalize the intended target to other relatable targets, this assay endpoint is annotated to the protease intended target family, where the subfamily is cysteine protease.
A total of 1060 chemcials from the ToxCast library were tested in eight-point concentration-response experiments. Cell culture and cytotoxicity assays were conducted at Thermo Fisher Scientific's Custom Services facility (Madison, WI). A single lot of human HepaRG cells (Thermo Fisher Scientific, Frederick, MD) was used for the cell culture experiments. 96-well format collagen type I coated plates of human HepaRG cells were prepared using established methods. Briefly, cryopreserved HepaRG cells were thawed, plated at a density of approximately 100,000 cells/well in HepaRG Thaw, Plate, and General Purpose media (HPRG770, Thermo Fisher Scientific), and incubated for 48 hours. 0.5% DMSO was selected as vehicle control to balance the requisite need of DMSO in HepaRG cultures to maintain differentiation (for example, baseline metabolism, proportions of hepatocytes vs. cholangiocytes), while enabling further hepatic receptor pathway activation (for example, PXR and CAR) in response to chemical exposure. 48 hours after plating, the culture medium was replaced with HepaRG Serum-Free Incudtion Media. Cells were exposed to each test chemical in duplicate and maintained in CO2 incubators for another 48 hours. Chemical plates were thawed to room temperature and 200x concentrations of treatment groups were prepared. 8-point conentration-reponse curves were made with the highest exposure at 100 uM, followed by half-log dilutions, all in 0.5% DMSO. Each test plate contained variouse controls, induction positive controls (1mM phenobarbital), cytotoxicity positive controls ([…] aflatoxin B1), vehicle controls (0.5% DMSO), and total lysis controls (0.5% DMSO). Cell morphology images were taken using an Essen IncuCyte FLR automated microscope, with six 96-well plates imaged in about 24 minutes. Images were captured and exported and JPEG files. Spent culture media was transfered to black-well plates for the LDH assay, and remaining media was sorted at -80 C for later use. Cells were treated with RLT buffer and frozen until shipped for gene expression analysis. Total RNA was isolated from the cell suspension in 75 uL of Buffer RLT (Qiagen, Germantown, MD 20874) by Quintiles/Expression Analysis (Durham, NC) using a custom isolation procedure. Total RNA from each plate well was transferred to a preamplification plate. Fluidigm's 96.96 Dynamic ArrayTM (Fluidigm, Amsterdam, the Netherlands) technology was used for gene expression analyses by quantitative reverse transcription polymerase chain reaction (qRT-PCR, performed by Quintiles/Expression Analysis, Durham, NC)89. Standard TaqManTM Assays (Applied Biosystems/ThermoFisher Scientific, Foster City, CA) were used to assess the expression of 93 genes selected based on their selectivity and sensitivity to important hepatic receptors known to be modulated by environmental chemicals; importance in human hepatocyte functionality; and hepatotoxicity. […]
For `CCOc1ccc2[nH]cc(C(=O)NCc3ccccc3)c(=O)c2n1`, the outcome was inactive.

On to `O=c1[nH]cnc2c1ncn2[C@H]1CC[C@@H](CO)O1`, for which the compound was classed as inactive.

On to `NC(N)=O`, for which the result was inactive.

As to `CC[C@H](C)C(=O)O[C@H]1C[C@H](O)C=C2C=C[C@H](C)[C@H](CC[C@@H](O)C[C@@H](O)CC(=O)O)[C@H]21`, the compound was called inactive.

On to `OCCOCCOCCO`, for which the call was inactive.

With `CCc1ccc(O)c(C(C)(C)C)c1`, the call was inactive.

With `O=C(O)c1cccc(C(=O)O)c1`, the result was inactive.

`CCCCCCCC/C=C\CCCCCCCC(=O)OC[C@@H](O)[C@H]1OC[C@H](O)[C@H]1O`: the result was inactive.

For `c1ccc2cc3ccccc3cc2c1`, the compound was classed as inactive.

As to `CC(=O)c1ccccc1`, the outcome was inactive.

Take `c1ccc(C(O[C@@H]2CCCN(CCc3ccc4c(c3)OCO4)C2)c2ccccc2)cc1`: the AC50 is 76.7 µM (active).

In the case of `C[C@@H](Oc1ccc(CNC(=O)c2cccnc2Oc2ccc3c(c2)OCO3)c(F)c1)C(=O)O`, the outcome was inactive.

As to `Cc1ccc(S(=O)(=O)NC(=O)NN2CCCCCC2)cc1`, the compound was called inactive.

Turning to `OC(CCl)CCl`, the call was inactive.

For the compound `CCCCCCCCCCCCCCO`, the result was inactive.

Take `CNC(C)=O`: the outcome was inactive.

With `CC(C)CC(C)O` (stereo not given), the compound was classed as inactive.

As for `O=S(=O)(O)c1ccc(N=Nc2c(O)ccc3cc(S(=O)(=O)O)ccc23)cc1`, the compound was classed as inactive.

`Cn1c(=O)c2[nH]cnc2n(C)c1=O`: the compound was called inactive.

Consider `O=C(NO)C1(NS(=O)(=O)c2ccc(Oc3ccc(F)cc3)cc2)CCOCC1`, for which the AC50 is 50 µM (active).

Regarding `OCCNCCO`, the compound was called inactive.

On to `CCCCCCCC1CCC(=O)O1` (stereo not given), for which the outcome was inactive.

As to `COc1cc2c(c(OC)c1OC)-c1ccc(OC)c(=O)cc1[C@@H](NC(C)=O)CC2`, the result was inactive.

As for `Cc1nccn1-c1ccc(Sc2cccc(C3(C(N)=O)CCOCC3)c2)cc1`, the half-maximal activity concentration (AC50) is 2.48 µM (active).

As for `CC(C)CCCCCCOC(=O)C1CCCCC1C(=O)OCCCCCCC(C)C` (stereo not given), the AC50 is 0.00316 µM (active).

With `NC(=O)N1c2ccccc2C=Cc2ccccc21`, the call was inactive.

As for `O=C(O)c1ccc2c(c1)nc(C(=O)NC1CCN(C3CC3)CC1)n2Cc1cc(-c2ccc(Cl)s2)on1`, the call was inactive.

Turning to `CCCOc1ccc(S(=O)(=O)N2CCN(CC)CC2)cc1-c1nc2c(CC)n(Cc3ccccn3)nc2c(=O)[nH]1`, the compound was called inactive.

Regarding `CCc1cccc(CC)c1N`, the call was inactive.

As to `C=CN1CCCC1=O`, the call was inactive.

For `CC1(C)C(=O)N(Cl)C(=O)N1Cl`, the compound was called inactive.

Consider `NNC(=O)c1ccncc1`, for which the outcome was inactive.

With `O=C1CN(N=Cc2ccc([N+](=O)[O-])o2)C(=O)N1`, the outcome was inactive.

In the case of `Cc1nc(-c2ccccn2)ncc1C(=O)Nn1cc(C)c2cc(F)ccc21`, the result was inactive.

Take `CCCCC(CC)C(=O)OCCOCCOCCOC(=O)C(CC)CCCC` (stereo not given): the call was inactive.

For the compound `CCCCCCCCN(C)C`, the compound was called inactive.

For the compound `C[C@]12C=CC(=O)C=C1CC[C@H]1[C@@H]3C[C@@H](O)[C@](O)(C(=O)CO)[C@@]3(C)C[C@H](O)[C@@]12F`, the compound was classed as inactive.

For the compound `CCCCCCCCCC`, the outcome was inactive.

Regarding `CCCCCCOC(=O)CC(CC(=O)OCCCCCC)(OC(=O)CCC)C(=O)OCCCCCC`, the call was inactive.

Regarding `CCCCCCCCCCCCCCCCOS(=O)(=O)O`, the outcome was inactive.

As usually defined, the AC50 is the concentration giving half of the maximal activity seen.
